Data on 13 compounds can be found in PubChem BioAssay.

Experiment [1] can be described thus: E. coli DRC41 culture turbidity changes, primary screen, E. coli filamentation inducer project, strain DRC41, OD650, 48 h (AID 1152).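 Also: E. coli MC1000 strain DRC41 lacking acrAB efflux pump and sulA.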 The following applies: E. coli DRC41 (acrAB sulA), higher = more signal, called active from +8 up or from −8 down.
A short description of experiment [2]: small-molecule binders of probe aLefty1, primary screen, biochemical, small-molecule microarray, 635/667 nm fluorescence (AID 1153).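 Also: score merges spot fluorescence with signal-to-noise ratio from the scanned slide images.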 The following applies: higher = more signal.
Experiment [3] can be described thus: PSAC antagonists in infected red cells, primary screen, cell-based, P. falciparum Indochina, OD700, 1 h (AID 1154). The conditions noted are these: P. falciparum Indochina infected RBC osmotic lysis, higher = more signal, called active from +8 up or from −8 down.
The nature of experiment [4]: PSAC antagonists in infected red cells, primary screen, cell-based, P. falciparum Indochina, OD700, 2 h (AID 1155).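 Also: lysis reports solute entry through the parasite surface anion channel PSAC; channel blockers reduce lysis of infected cells.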 The following applies: P. falciparum Indochina infected erythrocytes, osmotic lysis OD700; higher = more signal, called active from +8 up or from −8 down.
The nature of experiment [5]: osmotic lysis modulators in infected erythrocytes, primary screen, PSAC antagonist project, cell-based, P. falciparum Indochina, OD700, 3 h (AID 1156). The following applies: higher = more signal, called active from +8 up or from −8 down.
The nature of experiment [6]: PSAC antagonists in infected red cells, primary screen, cell-based, P. falciparum Indochina, OD700, 18 h (AID 1157). The following applies: P. falciparum Indochina infected erythrocytes, osmotic lysis OD700, 18 h; higher = more signal, called active from +8 up or from −8 down.
The nature of experiment [7]: modulators of S6 phosphorylation in cells, primary screen, cell-based, A549, cytoblot, luminescence, serum-stimulated (AID 1158).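 Also: serum-stimulated A549 lung adenocarcinoma cells; signal is phosphorylated S6 detected by cytoblot immunostaining with HRP secondary.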 The following applies: A549 phospho-S6 cytoblot, 5 h, higher = more signal.
Experiment [8] concerns the target NADPH oxidase 2 (Homo sapiens) (UniProt P04839). The experiment in a line: NOX2-dependent H2O2 signal modulators, primary screen, NOX inhibitor project, cell-based, HEK293-NOX2, PMA-stimulated, Amplex Red fluorescence (AID 1159). Also: test concentration not given here. The following applies: 45 min, higher = more signal, called active from +8 up or from −8 down.
For experiment [9], the target named is NADPH oxidase 4 (Homo sapiens) (UniProt Q9NPH5). The experiment in a line: NOX4-dependent H2O2 signal modulators, primary screen, NOX inhibitor project, cell-based, HEK293-NOX4, tetracycline-induced, Amplex Red fluorescence (AID 1160). The conditions noted are these: 45 min, higher = more signal, called active from +8 up or from −8 down.
In experiment [10] the target is NADPH oxidase 5 (Homo sapiens) (UniProt Q96PH1). As to the kind of experiment: NOX5-dependent H2O2 signal modulators, primary screen, NOX inhibitor project, cell-based, HEK293-NOX5, Amplex Red fluorescence (AID 1161). The conditions noted are these: HEK293-NOX5, ionomycin, 45 min, higher = more signal.

The source made the active and inactive calls.

NADPH oxidase 2 (Homo sapiens), sequence (P04839 whole entry, looked up): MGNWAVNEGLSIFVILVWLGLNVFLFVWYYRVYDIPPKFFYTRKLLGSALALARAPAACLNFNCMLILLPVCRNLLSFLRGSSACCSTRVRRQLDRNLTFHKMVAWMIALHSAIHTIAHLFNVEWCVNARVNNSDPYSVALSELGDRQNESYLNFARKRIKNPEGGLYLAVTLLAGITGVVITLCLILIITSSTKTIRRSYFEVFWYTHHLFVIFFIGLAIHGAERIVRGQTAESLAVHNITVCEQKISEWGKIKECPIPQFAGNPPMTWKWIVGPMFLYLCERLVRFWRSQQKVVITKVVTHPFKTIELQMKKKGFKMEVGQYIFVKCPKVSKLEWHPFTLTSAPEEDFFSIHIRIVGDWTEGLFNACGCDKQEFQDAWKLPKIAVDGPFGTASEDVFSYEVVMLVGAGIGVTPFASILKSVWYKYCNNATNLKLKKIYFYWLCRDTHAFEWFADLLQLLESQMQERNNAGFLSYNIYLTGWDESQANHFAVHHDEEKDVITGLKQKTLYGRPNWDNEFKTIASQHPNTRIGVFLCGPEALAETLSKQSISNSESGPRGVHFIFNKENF
NADPH oxidase 4 (Homo sapiens), sequence (Q9NPH5 whole entry, looked up): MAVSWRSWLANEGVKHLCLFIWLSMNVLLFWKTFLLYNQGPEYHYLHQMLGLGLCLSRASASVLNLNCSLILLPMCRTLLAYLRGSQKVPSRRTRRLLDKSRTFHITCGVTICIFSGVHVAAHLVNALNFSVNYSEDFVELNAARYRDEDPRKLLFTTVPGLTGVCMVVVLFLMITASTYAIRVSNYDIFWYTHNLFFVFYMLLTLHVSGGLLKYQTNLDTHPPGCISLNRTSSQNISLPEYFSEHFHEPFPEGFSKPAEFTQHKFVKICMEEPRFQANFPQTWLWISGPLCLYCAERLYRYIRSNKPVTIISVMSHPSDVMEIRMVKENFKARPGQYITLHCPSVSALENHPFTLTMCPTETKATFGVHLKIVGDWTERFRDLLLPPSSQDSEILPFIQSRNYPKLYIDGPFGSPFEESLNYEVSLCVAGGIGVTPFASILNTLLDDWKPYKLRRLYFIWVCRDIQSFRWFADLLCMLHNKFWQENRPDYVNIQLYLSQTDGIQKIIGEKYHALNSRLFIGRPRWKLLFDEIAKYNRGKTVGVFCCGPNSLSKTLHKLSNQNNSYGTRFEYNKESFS
NADPH oxidase 5 (Homo sapiens), sequence (Q96PH1 whole entry, looked up): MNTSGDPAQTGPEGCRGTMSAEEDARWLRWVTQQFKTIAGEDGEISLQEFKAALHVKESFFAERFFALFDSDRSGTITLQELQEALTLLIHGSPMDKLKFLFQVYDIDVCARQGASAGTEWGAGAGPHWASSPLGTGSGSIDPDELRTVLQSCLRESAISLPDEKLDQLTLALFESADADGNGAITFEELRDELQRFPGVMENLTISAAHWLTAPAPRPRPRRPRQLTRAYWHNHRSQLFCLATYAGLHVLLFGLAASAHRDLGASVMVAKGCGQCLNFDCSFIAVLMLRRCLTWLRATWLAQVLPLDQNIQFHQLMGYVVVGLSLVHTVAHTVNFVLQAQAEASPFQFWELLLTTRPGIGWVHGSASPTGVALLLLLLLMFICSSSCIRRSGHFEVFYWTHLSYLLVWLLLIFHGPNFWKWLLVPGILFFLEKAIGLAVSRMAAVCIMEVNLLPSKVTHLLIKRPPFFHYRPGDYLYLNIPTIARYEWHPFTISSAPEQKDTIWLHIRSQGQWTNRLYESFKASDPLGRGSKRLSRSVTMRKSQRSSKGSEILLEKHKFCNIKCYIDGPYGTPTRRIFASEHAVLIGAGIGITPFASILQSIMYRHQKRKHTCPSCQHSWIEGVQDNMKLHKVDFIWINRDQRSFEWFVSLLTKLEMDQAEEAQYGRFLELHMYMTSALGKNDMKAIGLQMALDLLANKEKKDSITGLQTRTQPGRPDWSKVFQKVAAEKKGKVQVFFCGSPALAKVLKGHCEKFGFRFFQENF

As for `O=C1O[C@@H](c2ccccc2)[C@@H](c2ccccc2)N2[C@@H](c3ccc(OCCO)cc3)[C@]3(C(=O)Nc4ccc(C#CCCO)cc43)[C@@H](C(=O)NC[C@H](O)c3ccccc3)[C@H]12`, the z-score in experiment [1] is 0.591 (inactive); in [3] it was 3.19 (inactive); in [4] it was 1.4 (inactive); in experiment [5] it was 1.53 (inactive); in [6] it was 0.688 (inactive); in [7], 0.136. Also, the z-score in experiment [8] was 2.21 (inactive); in experiment [9], 1.71 (inactive); in experiment [10], 0.235. The composite z-score in [2] was determined as 0.708.
For `O=C(O)[C@H](Cc1ccccc1)n1cc(-c2ccccc2)nn1`, the z-score in experiment [1] was -0.695 (inactive); in experiment [3], -0.256 (inactive); in experiment [4], 0.216 (inactive); in experiment [5] it was -0.564 (inactive); in experiment [6], 0.161 (inactive); in [7] it was 0.473. Moreover, the z-score is -1.58 (inactive) in experiment [8], 0.283 (inactive) in experiment [9] and -0.837 in experiment [10]. The compound further displayed a composite z-score in [2] of -0.144.
Regarding `O=C(NC1CC1)[C@@H]1c2ccccc2C(=O)N(Cc2cc(F)cc(C(F)(F)F)c2)[C@H]1c1ccc(CO)cc1`, the z-score is -0.857 (inactive) in experiment [1]; 1.88 (inactive) in experiment [3]; 0.115 (inactive) in [4]; 0.943 (inactive) in experiment [5]; 0.0358 (inactive) in experiment [6]; -0.185 in [7]. Further, the z-score in [8] is -0.0603 (inactive); in [9], 0.463 (inactive); in experiment [10], 0.515. In experiment [2], this compound gave a composite z-score of -0.205.
Take `Cc1c(NC(=O)/C(C#N)=C/c2cccc([N+](=O)[O-])c2)c(=O)n(-c2ccccc2)n1C`: the z-score was 0.969 (inactive) in [1]; 0.468 (inactive) in experiment [3]; -0.376 (inactive) in experiment [4]; -0.451 (inactive) in experiment [5]; -0.481 (inactive) in [6]; 2.39 in experiment [7]. Moreover, the results for the z-score in [8], in experiment [9] and in experiment [10] were -1.36 (inactive), -0.497 (inactive) and 0.864, respectively. Also, the composite z-score in [2] was -0.173.
For `CCOC(=O)C[C@H]1[C@H](OC(=O)c2cc3ccccc3oc2=O)[C@@H](NC(=O)CC(C)C)c2cc(OCCCO)ccc2N1C(=O)c1ccccc1`, the z-score was 2.61 (inactive) in experiment [1]; 0.522 (inactive) in experiment [3]; -1.18 (inactive) in experiment [4]; 0.71 (inactive) in experiment [5]; -2.17 (inactive) in experiment [6]; 1.96 in experiment [7]. Further, the figures for the z-score in experiment [8], in experiment [9] and in experiment [10] were -0.403 (inactive), 0.0665 (inactive) and 0.622, respectively. Besides, in [2], the composite z-score is -0.0601.
As for `[N-]=[N+]=NCc1ccccc1[C@H]1OC(c2ccc(OCCCO)cc2)=N[C@@]1(Cc1ccccc1)C(=O)N1CCCCC1`, the z-score in experiment [1] was 0.796 (inactive); in experiment [3], 28.4 (active); in experiment [4], 23.2 (active); in experiment [5] it was 1.75 (inactive); in experiment [6] it was 1.77 (inactive); in experiment [7], 1.3. The z-score is -3.54 (inactive) in [8], -0.919 (inactive) in [9] and -1.28 in experiment [10]. The same compound displayed a composite z-score in experiment [2] of 0.0331.
Consider `COc1ccc([Si](C)(C)[C@H]2[C@H](CC(=O)N3CCC[C@H]3CO)O[C@@]3(C(=O)N(Cc4cccc(N5CCOC5=O)c4)c4ccccc43)[C@@H]2C)cc1`, for which the z-score in experiment [1] was 1.18 (inactive); in experiment [3], 4.76 (inactive); in experiment [4], 1.13 (inactive); in experiment [5], 0.618 (inactive); in experiment [6], 0.722 (inactive); in experiment [7], 0.305. Besides, the z-score was 1.73 (inactive) in experiment [8], 1.76 (inactive) in experiment [9] and 4.67 in [10]. The compound further had a composite z-score in [2] of -0.017.
Regarding `[N-]=[N+]=Nc1ccccc1C[C@]1(C(=O)NCC(O)CO)N=C(c2ccc(OCCCO)cc2)O[C@H]1c1ccccc1` (stereo not given in full), the z-score in experiment [1] is -0.2 (inactive); in experiment [3] it was 19.9 (active); in experiment [4], 3.78 (inactive); in experiment [5], 1.64 (inactive); in [6], 1.18 (inactive); in experiment [7] it was -0.132. In addition, the results for the z-score in experiment [8], in experiment [9] and in experiment [10] were 1.34 (inactive), 0.567 (inactive) and -1.25, respectively. The same compound had a composite z-score in experiment [2] of 0.027.
On to `C[N+](C)(C)CCCCCCNC(=O)[C@H]1C[C@H]2C(=O)N[C@@H](Cc3ccccc3)C(=O)N2[C@H]1c1cccc(OCCO)c1`, for which the z-score is 0.123 (inactive) in experiment [1]; 10.3 (active) in experiment [3]; 1.48 (inactive) in experiment [4]; -1.42 (inactive) in experiment [5]; 0.719 (inactive) in experiment [6]; -0.62 in experiment [7]. The z-score in experiment [8] is 1.78 (inactive); in experiment [9] it was 0.576 (inactive); in experiment [10] it was 1.13. Besides, the composite z-score in experiment [2] amounted to 0.222.
Regarding `O=C1C2C=CC(C(O)c3ccc4c(c3)OCO4)N(Nc3ccc([N+](=O)[O-])cc3)C2C(=O)N1c1ccccc1` (stereo not given), the z-score in experiment [1] is -0.81 (inactive); in experiment [3], 18.1 (active); in [4], 3.98 (inactive); in [5], 1.4 (inactive); in experiment [6] it was 1.66 (inactive); in experiment [7] it was -0.363. The z-score in experiment [8] is -1 (inactive); in experiment [9], -3.31 (inactive); in [10], -2.1. This compound registered a composite z-score in experiment [2] of -0.101.
As to `C#CCN1[C@H](/C=C/C2CC2)[C@H](Cc2ccccc2)OC(=O)[C@@H]1Cc1ccccc1`, the z-score in experiment [1] was -0.625 (inactive); in experiment [3], 0.128 (inactive); in experiment [4] it was 0.224 (inactive); in experiment [5], -0.491 (inactive); in experiment [6], -0.16 (inactive); in experiment [7], 0.0807. For the same compound, the z-score is -0.263 (inactive) in experiment [8], -0.367 (inactive) in [9] and -1.98 in [10]. Also, the composite z-score in experiment [2] is -0.306.
Take `C=CC[C@]1(C(N)=O)COC(c2ccc(OCCCO)cc2)=N1`: the z-score in experiment [1] was 1.3 (inactive); in [3] it was 3.06 (inactive); in experiment [4], 0.167 (inactive); in [5], 0.111 (inactive); in experiment [6] it was 0.322 (inactive); in experiment [7], 0.537. Moreover, the z-score in experiment [8] was -2.3 (inactive); in experiment [9], 0.13 (inactive); in experiment [10], -0.131. The compound further had a composite z-score in experiment [2] of 0.269.
With `CC(C)NC(=O)[C@@]1(Cc2ccccc2I)c2ccccc2C(=O)N(Cc2ccccc2Cl)[C@H]1c1ccc(CO)cc1`, the z-score in experiment [1] was -0.522 (inactive); in experiment [3], 10.7 (active); in experiment [4], 1.77 (inactive); in experiment [5] it was 0.614 (inactive); in experiment [6] it was 1.06 (inactive); in experiment [7], 0.026. For the same compound, the values for the z-score in experiment [8], in experiment [9] and in experiment [10] were 0.284 (inactive), 0.904 (inactive) and 0.774, respectively. The compound also gave a composite z-score in [2] of 0.223.
